# The supplement of paper PMC12282887
# ± gives the standard deviation of the averaged measurements.
# Columns and labels:
# Assay in all cases: promoter activity interaction Z-score (Lux/OD deviation from empty-vector control); higher = stronger promoter induction by the compound
# [1] = tested on: E. coli BW25113 acrABp lux reporter
# How it was run: (§1)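 Low-copy luxCDABE promoter reporters were carried by E. coli BW25113, either wild type or lacking one of three genes, grown in 40 µl LB Lennox in 384-well plates at 37°C. Each compound was run at four 1:2 dilutions in biological duplicates, with OD600 and luminescence read every 30 min for 12 h. Integration used 0–8 h for wild type and 1–9 h for deletion strains, and wells under 10% of the median growth value were removed. Luminescence normalised to growth was fitted against a control, and the Z-transformed residual is the score.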
# [2] = tested on: E. coli BW25113 marRABp lux reporter
# How it was run: as §1
# [3] = tested on: E. coli BW25113 micFp lux reporter
# How it was run: as §1
# [4] = tested on: E. coli BW25113 ompFp lux reporter
# How it was run: as §1
# [5] = tested on: E. coli BW25113 robp lux reporter
# How it was run: as §1
# [6] = tested on: E. coli BW25113 soxSp lux reporter
# How it was run: as §1
# [7] = tested on: E. coli BW25113 tolCp lux reporter
# How it was run: as §1
# [8] = 1.3 µg/ml, genetic background: wild type
# [9] = 1.3 µg/ml, genetic background: ΔmarA
# [10] = 1.3 µg/ml, genetic background: Δrob
# [11] = 1.3 µg/ml, genetic background: ΔsoxS
# [12] = 2.5 µg/ml, genetic background: wild type
# [13] = 2.5 µg/ml, genetic background: ΔmarA
# [14] = 2.5 µg/ml, genetic background: Δrob
# [15] = 2.5 µg/ml, genetic background: ΔsoxS
# [16] = 5 µg/ml, genetic background: wild type
# [17] = 5 µg/ml, genetic background: ΔmarA
# [18] = 5 µg/ml, genetic background: Δrob
# [19] = 5 µg/ml, genetic background: ΔsoxS
# [20] = 10 µg/ml, genetic background: wild type
# [21] = 10 µg/ml, genetic background: ΔmarA
# [22] = 10 µg/ml, genetic background: Δrob
# [23] = 10 µg/ml, genetic background: ΔsoxS
smiles,measurement,setting,value
C/C=C/C/C=C/CCC(=O)[C@H]1O[C@H]1C(N)=O [Cerulenin],promoter activity interaction Z-score,[1]; [8],-0.125 ± 0.083
same,promoter activity interaction Z-score,[1]; [9],0.156 ± 2.5
same,promoter activity interaction Z-score,[1]; [10],-0.449 ± 0.14
same,promoter activity interaction Z-score,[1]; [11],-0.289 ± 0.15
same,promoter activity interaction Z-score,[1]; [12],-0.467 ± 0.3
same,promoter activity interaction Z-score,[1]; [13],-0.0359 ± 0.66
same,promoter activity interaction Z-score,[1]; [14],-0.976 ± 0.19
same,promoter activity interaction Z-score,[1]; [15],-0.932 ± 0.045
same,promoter activity interaction Z-score,[1]; [16],-0.444 ± 0.41
same,promoter activity interaction Z-score,[1]; [17],-0.831 ± 1.3
same,promoter activity interaction Z-score,[1]; [18],-0.767 ± 0.071
same,promoter activity interaction Z-score,[1]; [19],-1.14 ± 0.31
same,promoter activity interaction Z-score,[1]; [20],-0.873 ± 0.42
same,promoter activity interaction Z-score,[1]; [21],-0.628 ± 0.16
same,promoter activity interaction Z-score,[1]; [22],-1.08 ± 0.23
same,promoter activity interaction Z-score,[1]; [23],-1.52 ± 0.22
same,promoter activity interaction Z-score,[2]; [8],-0.429 ± 0.45
same,promoter activity interaction Z-score,[2]; [9],-0.469 ± 0.27
same,promoter activity interaction Z-score,[2]; [10],-0.456 ± 0.13
same,promoter activity interaction Z-score,[2]; [11],-0.416 ± 0.089
same,promoter activity interaction Z-score,[2]; [12],-0.654 ± 0.29
same,promoter activity interaction Z-score,[2]; [13],-0.403 ± 0.076
same,promoter activity interaction Z-score,[2]; [14],-0.662 ± 0.091
same,promoter activity interaction Z-score,[2]; [15],-0.444 ± 0.12
same,promoter activity interaction Z-score,[2]; [16],-0.892 ± 0.19
same,promoter activity interaction Z-score,[2]; [17],-0.779 ± 0.41
same,promoter activity interaction Z-score,[2]; [18],-0.818 ± 0.011
same,promoter activity interaction Z-score,[2]; [19],-0.796 ± 0.034
same,promoter activity interaction Z-score,[2]; [20],-0.948 ± 0.37
same,promoter activity interaction Z-score,[2]; [21],-0.377 ± 0.77
same,promoter activity interaction Z-score,[2]; [22],-1.01 ± 0.028
same,promoter activity interaction Z-score,[2]; [23],-0.994 ± 0.11
same,promoter activity interaction Z-score,[3]; [8],-0.474 ± 0.33
same,promoter activity interaction Z-score,[3]; [9],-0.0522 ± 0.1
same,promoter activity interaction Z-score,[3]; [10],-0.112 ± 0.0041
same,promoter activity interaction Z-score,[3]; [11],-0.269 ± 0.047
same,promoter activity interaction Z-score,[3]; [12],-0.545 ± 0.087
same,promoter activity interaction Z-score,[3]; [13],0.0153 ± 0.15
same,promoter activity interaction Z-score,[3]; [14],-0.217 ± 0.13
same,promoter activity interaction Z-score,[3]; [15],-0.157 ± 0.23
same,promoter activity interaction Z-score,[3]; [16],-0.73 ± 0.2
same,promoter activity interaction Z-score,[3]; [17],-0.0985 ± 0.11
same,promoter activity interaction Z-score,[3]; [18],-0.316 ± 0.094
same,promoter activity interaction Z-score,[3]; [19],-0.417 ± 0.0084
same,promoter activity interaction Z-score,[3]; [20],-0.803 ± 0.19
same,promoter activity interaction Z-score,[3]; [21],-0.112 ± 0.028
same,promoter activity interaction Z-score,[3]; [22],-0.428 ± 0.056
same,promoter activity interaction Z-score,[3]; [23],-0.177 ± 0.14
same,promoter activity interaction Z-score,[4]; [8],0.448 ± 0.98
same,promoter activity interaction Z-score,[4]; [9],-0.174 ± 0.032
same,promoter activity interaction Z-score,[4]; [10],0.809 ± 0.68
same,promoter activity interaction Z-score,[4]; [11],0.456 ± 0.65
same,promoter activity interaction Z-score,[4]; [12],0.281 ± 0.58
same,promoter activity interaction Z-score,[4]; [13],0.575 ± 1.4
same,promoter activity interaction Z-score,[4]; [14],0.286 ± 1.6
same,promoter activity interaction Z-score,[4]; [15],0.108 ± 0.82
same,promoter activity interaction Z-score,[4]; [16],0.0997 ± 0.61
same,promoter activity interaction Z-score,[4]; [17],-0.516 ± 0.26
same,promoter activity interaction Z-score,[4]; [18],-0.143 ± 0.79
same,promoter activity interaction Z-score,[4]; [19],-0.26 ± 1
same,promoter activity interaction Z-score,[4]; [20],-0.484 ± 0.16
same,promoter activity interaction Z-score,[4]; [21],-0.179 ± 1.2
same,promoter activity interaction Z-score,[4]; [22],-0.74 ± 0.62
same,promoter activity interaction Z-score,[4]; [23],-0.034 ± 1
same,promoter activity interaction Z-score,[5]; [8],-0.713 ± 0.68
same,promoter activity interaction Z-score,[5]; [9],-0.524 ± 0.17
same,promoter activity interaction Z-score,[5]; [10],-0.0923 ± 0.31
same,promoter activity interaction Z-score,[5]; [11],-0.398 ± 0.41
same,promoter activity interaction Z-score,[5]; [12],-0.365 ± 0.25
same,promoter activity interaction Z-score,[5]; [13],1.47 ± 0.041
same,promoter activity interaction Z-score,[5]; [14],-0.839 ± 0.52
same,promoter activity interaction Z-score,[5]; [15],-0.254 ± 0.55
same,promoter activity interaction Z-score,[5]; [16],-0.743 ± 0.19
same,promoter activity interaction Z-score,[5]; [17],-0.973 ± 0.24
same,promoter activity interaction Z-score,[5]; [18],-0.585 ± 0.0081
same,promoter activity interaction Z-score,[5]; [19],-1.25 ± 0.42
same,promoter activity interaction Z-score,[5]; [20],-0.802 ± 0.13
same,promoter activity interaction Z-score,[5]; [21],-0.285 ± 0.72
same,promoter activity interaction Z-score,[5]; [22],-0.242 ± 0.94
same,promoter activity interaction Z-score,[5]; [23],-1.2 ± 0.47
same,promoter activity interaction Z-score,[6]; [8],0.113 ± 0.13
same,promoter activity interaction Z-score,[6]; [9],0.192 ± 0.091
same,promoter activity interaction Z-score,[6]; [10],0.247 ± 0.027
same,promoter activity interaction Z-score,[6]; [11],0.367 ± 0.43
same,promoter activity interaction Z-score,[6]; [12],0.186 ± 0.013
same,promoter activity interaction Z-score,[6]; [13],0.183 ± 0.076
same,promoter activity interaction Z-score,[6]; [14],0.113 ± 0.03
same,promoter activity interaction Z-score,[6]; [15],0.157 ± 0.38
same,promoter activity interaction Z-score,[6]; [16],0.112 ± 0.028
same,promoter activity interaction Z-score,[6]; [17],0.138 ± 0.17
same,promoter activity interaction Z-score,[6]; [18],0.18 ± 0.047
same,promoter activity interaction Z-score,[6]; [19],0.17 ± 0.56
same,promoter activity interaction Z-score,[6]; [20],-0.107 ± 0.23
same,promoter activity interaction Z-score,[6]; [21],-0.0897 ± 0.034
same,promoter activity interaction Z-score,[6]; [22],-0.133 ± 0.19
same,promoter activity interaction Z-score,[6]; [23],0.572 ± 1.2
same,promoter activity interaction Z-score,[7]; [8],-1.14 ± 0.49
same,promoter activity interaction Z-score,[7]; [9],-0.979 ± 0.76
same,promoter activity interaction Z-score,[7]; [10],-0.746 ± 0.32
same,promoter activity interaction Z-score,[7]; [11],-0.768 ± 0.23
same,promoter activity interaction Z-score,[7]; [12],-0.464 ± 0.17
same,promoter activity interaction Z-score,[7]; [13],-0.204 ± 1.3
same,promoter activity interaction Z-score,[7]; [14],-1.38 ± 0.2
same,promoter activity interaction Z-score,[7]; [15],-0.639 ± 0.61
same,promoter activity interaction Z-score,[7]; [16],-0.559 ± 0.033
same,promoter activity interaction Z-score,[7]; [17],-0.9 ± 0.62
same,promoter activity interaction Z-score,[7]; [18],-1.25 ± 0.71
same,promoter activity interaction Z-score,[7]; [19],-1.5 ± 0.1
same,promoter activity interaction Z-score,[7]; [20],-0.737 ± 0.051
same,promoter activity interaction Z-score,[7]; [21],-1.7 ± 0.36
same,promoter activity interaction Z-score,[7]; [22],-0.996 ± 0.2
same,promoter activity interaction Z-score,[7]; [23],-0.404 ± 0.65
